Our source for the composite z-score and composite Z-score values is PubChem BioAssay.

One test deals with Albumin (Bos taurus) (UniProt P02769). The test is described as follows: compounds binding labelled BSA control protein – biochemical, small-molecule microarray, Alexa647 label, 635/667 nm fluorescence, artefact control for SMM control protein annotation, profiling panel (AID 1118).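 Note: score merges 667 nm emission intensity and signal-to-noise per printed compound spot.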 The settings on record: BSA-A647 binding, fluorescence 635 nm, higher = more signal.
Sequence of Albumin (Bos taurus) (P02769 whole entry, looked up): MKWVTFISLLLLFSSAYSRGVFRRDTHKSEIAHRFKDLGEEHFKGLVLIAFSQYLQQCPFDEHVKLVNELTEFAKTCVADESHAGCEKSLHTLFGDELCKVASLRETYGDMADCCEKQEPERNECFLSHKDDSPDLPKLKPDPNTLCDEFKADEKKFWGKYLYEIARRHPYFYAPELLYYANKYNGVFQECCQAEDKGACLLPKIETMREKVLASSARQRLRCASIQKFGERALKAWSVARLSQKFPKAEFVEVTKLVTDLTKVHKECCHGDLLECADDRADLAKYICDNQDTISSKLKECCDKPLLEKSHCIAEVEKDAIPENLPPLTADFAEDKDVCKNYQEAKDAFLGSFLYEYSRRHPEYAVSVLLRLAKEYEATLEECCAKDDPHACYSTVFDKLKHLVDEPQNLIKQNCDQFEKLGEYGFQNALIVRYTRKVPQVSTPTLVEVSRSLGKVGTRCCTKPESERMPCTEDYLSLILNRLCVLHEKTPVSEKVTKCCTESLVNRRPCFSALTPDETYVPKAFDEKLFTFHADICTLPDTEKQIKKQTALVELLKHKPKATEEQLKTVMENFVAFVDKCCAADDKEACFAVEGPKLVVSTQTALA
Test [1] in a line: probe aXIP binding to arrayed compounds – biochemical, NeuroSMM set, 635/667 nm fluorescence, primary screen (AID 1119).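 Note: probe is the protein aXip251-270 applied at 1 µg/mL to compound-printed slides; binding of probe to printed compounds measured as 667 nm fluorescence plus signal to noise.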 The settings on record: small-molecule microarray, higher = more signal, called active from +8 up or from −8 down.
A short description of test [2]: probe aNOTCH3 binding on compound microarray – biochemical, small-molecule microarray, 635/667 nm fluorescence, primary screen (AID 1120).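 Note: probe is a biotin-tagged antibody raised against NOTCH3 rather than NOTCH3 protein; score merges spot fluorescence near 667 nm with spot signal to noise.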 The settings on record: higher = more signal.
Test [3] can be described thus: probe aNOTCH2 binding on compound microarray – biochemical, small-molecule microarray, 635/667 nm fluorescence, primary screen (AID 1121).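 Note: score merges feature fluorescence read at 667 nm with its signal to noise.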 The following applies: higher = more signal.
Test [4] concerns the target Carbonic anhydrase 2 (Homo sapiens) (UniProt P00918). The test is described as follows: compounds binding carbonic anhydrase 2 – biochemical, small-molecule microarray, Alexa647-labelled CAII, profiling panel (AID 1122). The following applies: CAII-A647 binding fluorescence, higher = more signal.
Test [5] can be described thus: COS7 lysate on small-molecule microarray, probe aHis, 635 nm (AID 1123).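 Note: z-score combines 667nm fluorescence intensity with signal-to-noise per printed compound spot.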 The settings on record: COS7 cell lysate, fluorescence, higher = more signal.
The nature of test [6]: probe aLAP1 signal on lysate-treated microarray – cell lysate, small-molecule microarray, COS7 lysate, primary screen (AID 1124).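 Note: lysate comes from COS7 cells expressing LAP1 and is applied at 0.3 µg/mL; score merges spot fluorescence near 667 nm with signal-to-noise over triplicate slides.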 The following applies: probe aLAP1, fluorescence, higher = more signal.
The next test deals with Sam68 (KHDRBS1). The test is described as follows: compounds binding KHDRBS1 protein – biochemical, small-molecule microarray, 635 nm fluorescence, primary screen (AID 1125).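 Note: score merges 667 nm channel intensity with signal to noise over triplicate slides.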 The settings on record: higher = more signal.
Test [7] relates to Chordin-like protein 2 (CHRDL2). The test is described as follows: compounds binding chordin-like 2 – biochemical, small-molecule microarray, 635 nm fluorescence, primary screen (AID 1126).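 Note: printed compound slides probed with Chrdl2 protein at 4 µg/mL for 1 h at 4 C; score merges 667 nm emission intensity with signal to noise over three replicate slides.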 The settings on record: fluorescence 635 nm, higher = more signal.
In test [8] the target is Concanavalin-A (Canavalia ensiformis) (UniProt P02866). The test is described as follows: compounds binding concanavalin A lectin – biochemical, small-molecule microarray, Alexa647 label, 635 nm, artefact control for SMM control protein annotation, primary screen (AID 1127).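 Note: z combines 667 nm emission intensity with signal-to-noise across three replicate slides.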 The following applies: ConA-A647 binding fluorescence, higher = more signal.
Sequence of Concanavalin-A (Canavalia ensiformis) (P02866 whole entry, looked up): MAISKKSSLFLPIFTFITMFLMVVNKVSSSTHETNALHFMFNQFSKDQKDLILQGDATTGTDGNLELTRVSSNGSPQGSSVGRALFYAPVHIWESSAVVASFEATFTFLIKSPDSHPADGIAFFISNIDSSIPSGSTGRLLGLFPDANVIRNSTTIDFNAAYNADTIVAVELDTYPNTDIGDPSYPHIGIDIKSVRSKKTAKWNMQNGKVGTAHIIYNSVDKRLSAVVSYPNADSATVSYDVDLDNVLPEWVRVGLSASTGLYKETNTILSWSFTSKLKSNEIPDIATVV

Calls of active or inactive are those of the source.

`CCCCCCc1nc(Cc2cc(OC)c(OC)c(OC)c2)cc2c1[Si](C(C)C)(C(C)C)OC2`: the composite z-score with Albumin (Bos taurus) was -0.526; in [2] it was -0.0395; in test [3] it was -0.153; in test [4], -0.0134; in test [5], 0.157; in test [6], -0.0343. Besides, the composite z-score with Sam68 (KHDRBS1) worked out at 0.239; in test [7] it was 0.472; in [8], 0.524. Also, the composite Z-score in [1] was 0.0886 (inactive).
In the case of `COCCOC(=O)N1C(=O)[C@@]2(c3cc(C#CCC(C(=O)OC)C(=O)OC)ccc31)[C@H](c1ccc(OCCO)cc1)N1[C@H](c3ccccc3)[C@H](c3ccccc3)OC(=O)[C@H]1[C@@H]2C(=O)N1CCc2cc(OC)c(OC)cc2C1`, the composite z-score was 0.688 with Albumin (Bos taurus); 0.0351 in [2]; -0.106 in [3]; 0.256 in [4]; 1.48 in test [5]; -0.0051 in test [6]. The values for the composite z-score (with Sam68 (KHDRBS1); in test [7]; in test [8]) were 1.06, 0.378 and 1.11, respectively. The composite Z-score in test [1] is -0.388 (inactive).
Regarding `COc1cc(NN2C(C(O)c3ccc(N(C)C)cc3)C=CC3C(=O)N(c4ccccc4)C(=O)C32)cc(OC)c1OC` (stereo not given), the composite z-score with Albumin (Bos taurus) was 0.353; in test [2] it was 0.448; in test [3], 0.0606; in test [4] it was 0.192; in test [5], 0.68; in [6] it was -0.196. The values for the composite z-score (with Sam68 (KHDRBS1); in [7]; in [8]) were 0.913, -0.148 and 0.0693, respectively. The composite Z-score in [1] was 0.785 (inactive).
On to `C=CCN1C(=O)[C@]2(CCC(=O)OC(C)(C)C)N=C(c3ccc(OCCCO)cc3)O[C@@H]2c2ccccc21`, for which the composite z-score with Albumin (Bos taurus) is -0.361; in test [2], 0.185; in test [3] it was -0.118; in test [4], 0.256; in test [5], 1.38; in test [6], 0.023. Also, the results for the composite z-score (in the test on Sam68 (KHDRBS1); in [7]; in [8]) were 0.587, 0.281 and 1.14, respectively. Further, the composite Z-score in test [1] was -0.014 (inactive).
Take `CN(C)C(=O)[C@@]1(Cc2ccccc2)N=C(c2ccc(OCCCO)cc2)O[C@H]1c1ccccc1`: the composite z-score with Albumin (Bos taurus) amounted to 0.637; in test [2] it was 0.738; in test [3], 0.314; in test [4] it was 0.617; in [5], 2.69; in [6], 0.973. Besides, the results for the composite z-score (in the test with Sam68 (KHDRBS1); in test [7]; in [8]) were 0.983, -0.682 and 0.931, respectively. The composite Z-score in test [1] was 0.684 (inactive).
As for `COCCOC(=O)N1C(=O)[C@@]2(c3cc(C#CC4(O)CCCCCC4)ccc31)[C@H](c1ccc(O)cc1)N1[C@H](c3ccccc3)[C@H](c3ccccc3)OC(=O)[C@H]1[C@@H]2C(=O)N1CCN(c2ncccn2)CC1`, the composite z-score with Albumin (Bos taurus) was 0.521; in [2], 0.0562; in [3], -0.12; in test [4] it was 0.437; in test [5], 1.29; in [6] it was 0.46. Besides, the results for the composite z-score (in the test on Sam68 (KHDRBS1); in test [7]; in test [8]) were 1.29, -0.163 and 1.12, respectively. Also, in test [1], the composite Z-score is 0.883 (inactive).
Regarding `[N-]=[N+]=Nc1ccccc1C[C@]1(C(=O)NCCN2CCOCC2)COC(c2ccc(OCCCO)cc2)=N1`, the composite z-score with Albumin (Bos taurus) was 0.18; in test [2], -0.0745; in test [3] it was 0.0328; in test [4] it was 0.348; in test [5], 1.87; in test [6], 1.26. For the same compound, the composite z-score with Sam68 (KHDRBS1) was 1.15; in test [7], 0.376; in [8] it was 1.1. Further, the composite Z-score in test [1] was -0.34 (inactive).
For `NC(=O)NCC#Cc1ccc2c(c1)[C@]1(C(=O)N2)[C@H](C(=O)N2CCN(c3ncccn3)CC2)[C@H]2C(=O)O[C@H](c3ccccc3)[C@H](c3ccccc3)N2[C@@H]1c1ccc(O)cc1`, the composite z-score was 0.151 with Albumin (Bos taurus); 0.856 in test [2]; -0.0149 in test [3]; 0.304 in [4]; 0.817 in [5]; 0.102 in test [6]. Besides, the composite z-score came out at 1.2 in the test with Sam68 (KHDRBS1), 0.864 in test [7] and 0.721 in test [8]. The composite Z-score in test [1] was 0.953 (inactive).
Consider `Cc1ccc(S[C@]2(C(=O)NCc3ccccc3)CC(=O)N(C3CCCCC3)[C@@H]2c2ccc(CO)cc2I)cc1`, for which the composite z-score in the test with Albumin (Bos taurus) is 0.0863; in [2], 0.0301; in test [3] it was -0.133; in test [4], 0.459; in test [5] it was 2.13; in [6], 0.658. The composite z-score with Sam68 (KHDRBS1) was found to be 1.23; in test [7], 0.338; in test [8], 1.14. For the same compound, the composite Z-score in test [1] was -0.0202 (inactive).
With `CCOC(=O)C[C@H]1[C@H](OC(=O)c2ccccc2-c2ccccc2)[C@@H](NC(=O)c2ccc3ccccc3n2)c2cc(OCCCO)ccc2N1C(=O)Cc1ccc(OC)cc1`, the composite z-score with Albumin (Bos taurus) was 0.505; in test [2] it was 0.033; in [3] it was -0.106; in [4], 0.105; in [5], 0.428; in test [6], 0.134. The composite z-score came to 0.368 in the test with Sam68 (KHDRBS1), 0.456 in [7] and 0.0562 in [8]. Moreover, the composite Z-score in [1] was -0.891 (inactive).
On to `CC(=O)NCCCC[C@@H]1NC(=O)[C@@H]2C[C@H](C(=O)NCCCCCN)[C@H](c3ccc(O)cc3)N2C1=O`, for which the composite z-score with Albumin (Bos taurus) was 0.0285; in [2], 0.237; in test [3] it was 0.0654; in test [4] it was 0.527; in test [5], 1.26; in test [6] it was 1.06. Also, the composite z-score in the test on Sam68 (KHDRBS1) was determined as 1.11; in [7] it was 0.964; in test [8] it was 0.956. Besides, the composite Z-score in [1] is -0.0662 (inactive).
With `Cc1ccc(NN2C(C(O)c3c(F)cccc3Cl)C=CC3C(=O)N(C4CCCCC4)C(=O)C32)cc1` (stereo not given), the composite z-score with Albumin (Bos taurus) is 0.979; in test [2], 0.102; in [3] it was 0.174; in test [4] it was 0.489; in test [5], 2.38; in [6] it was -0.0134. Further, the composite z-score was 1.25 with Sam68 (KHDRBS1), -0.804 in test [7] and 1.19 in test [8]. For the same compound, in test [1], the composite Z-score is 0.788 (inactive).
With `CN(C)c1ccc(C(O)C2C=CC3C(=O)NC(=O)C3N2Nc2ccccn2)cc1` (stereo not given), the composite z-score with Albumin (Bos taurus) is 0.396; in test [2] it was -0.0419; in test [3], 0.046; in [4], 0.788; in test [5], 0.718; in test [6], 0.282. Moreover, the composite z-score in the test with Sam68 (KHDRBS1) is 0.711; in [7], 0.987; in test [8], 0.372. The composite Z-score in [1] is 0.378 (inactive).
Turning to `C#CCN([C@@H](Cc1ccccc1)C(=O)OC)[C@@H](/C=C/C1CC1)[C@H](O)Cc1ccccc1`, the composite z-score is 0.801 in the test with Albumin (Bos taurus); -0.0984 in test [2]; -0.208 in [3]; -0.321 in test [4]; -0.0769 in test [5]; 0.868 in [6]. Besides, the values for the composite z-score (in the test on Sam68 (KHDRBS1); in test [7]; in test [8]) were -0.326, 1.16 and -1.5, respectively. Further, in test [1], the composite Z-score is -0.275 (inactive).
Turning to `CCCNC(=O)[C@@H]1c2ccccc2C(=O)N(Cc2ccc(OC(F)(F)F)cc2)[C@H]1c1ccc(CO)cc1`, the composite z-score with Albumin (Bos taurus) was 0.27; in test [2], -0.0288; in [3], -0.0326; in test [4] it was 0.158; in test [5], 0.677; in test [6] it was -0.374. Moreover, the composite z-score with Sam68 (KHDRBS1) was determined as 0.416; in [7], 0.102; in test [8], 0.0505. Also, in test [1], the composite Z-score was -0.123 (inactive).
On to `CCCC=C(CCC)[C@@H](NC(=O)C(C)(C)C)c1ccc(C(=O)OC)cc1`, for which the composite z-score in the test with Albumin (Bos taurus) is 0.991; in test [2], 0.25; in [3], 0.0199; in [4], 0.441; in test [5], 2.76; in [6] it was 0.103. Also, the composite z-score with Sam68 (KHDRBS1) is 0.622; in test [7], -0.91; in [8], 0.869. Besides, the composite Z-score in [1] was 0.29 (inactive).
Consider `CN1C(=O)C2C=CC(C(O)c3cccn3C)N(Nc3ccc([N+](=O)[O-])cc3[N+](=O)[O-])C2C1=O` (stereo not given), for which the composite z-score with Albumin (Bos taurus) was 0.38; in test [2], 0.0681; in [3] it was 0.476; in test [4] it was 0.848; in [5], 0.856; in test [6], 0.376. Further, the composite z-score in the test with Sam68 (KHDRBS1) is -0.0879; in test [7] it was -0.248; in [8] it was -0.0516. Besides, in [1], the composite Z-score is -0.398 (inactive).
